This is an account of results in PubChem BioAssay.

Experiment [1] is described as follows: rapamycin-like changes in RPL19A-GFP expression – cell-based, S. cerevisiae, multiplex flow cytometry, primary screen (AID 1862; in the data active means percent of DMSO control GFP below about 86%;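 further: lower values mimic rapamycin by blocking the RPL19A rise seen in DMSO cells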). The note with it: S. cerevisiae RPL19A-GFP strain, flow cytometry fluorescence, 3 h; at 10 µM; stronger effect = lower value.
Experiment [2] in a line: TOR pathway GLN3 branch reporter MEP2-GFP changes – S. cerevisiae, multiplex flow cytometry, primary screen (AID 1867;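 active means GFP response, as percent of the DMSO control, above the screen-wide mean plus 3 SD, about 139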;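 further: median GFP channel fluorescence of barcode-gated MEP2-GFP cells measured by flow cytometry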). Conditions: S. cerevisiae MEP2-GFP strain, 3 h, at 10 µM, stronger effect = higher value, 100% means same as DMSO wells.
The nature of experiment [3]: TOR pathway RTG branch CIT2 reporter changes – S. cerevisiae, GFP fusion, multiplex flow cytometry, primary screen (AID 1870;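 active means percent response above a set limit, the screen-wide mean plus 3 SD, cut at about 130% in these data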;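 further: barcoded CIT2-GFP strain pooled with four other GFP strains with rapamycin as positive control; median GFP fluorescence per well over plate mean of DMSO wells so 100% = DMSO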). Conditions: S. cerevisiae CIT2-GFP expression, 3 h, at 10 µM, stronger effect = higher value.
The nature of experiment [4]: TOR pathway LAP4-GFP level changes – S. cerevisiae, multiplex flow cytometry, primary screen (AID 1873;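 active means GFP signal, as percent of the solvent control, above the screen mean plus 3 SD, about 149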). Conditions: S. cerevisiae LAP4-GFP expression, 3 h, at 10 µM, stronger effect = higher value.
Experiment [5] in a line: yeast AGP1-GFP level changes, GLN3 branch – cell-based, multiplex flow cytometry, S. cerevisiae, primary screen (AID 1887;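 active means GFP signal above the screen-wide mean plus 3 SD, that is over about 124.5% of the solvent control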;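 further: AGP1-GFP fusion strain of S. cerevisiae within a five-strain barcoded multiplex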). The note with it: 3 h, at 10 µM, stronger effect = higher value.
Experiment [6] can be described thus: reduced mouse 2C T cell binding to pMHC/ICAM-1 vesicles – MLPCN validation set, flow cytometry, LFA-1/ICAM-1 modulator project, pilot screen (AID 2523).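 On vesicle binding response: mean PE anti-B7-1 fluorescence of CD8+ cells relative to row control; 100% = QL9-loaded vesicles with DMSO vehicle in the same plate row.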 Conditions: 2C mouse CD8+ T cells, at 7 µM, stronger effect = lower value; double positive events: measured here: CD8+/vesicle+ event percentage.
Experiment [7] has as its target Integrin beta-1 (Homo sapiens) + Integrin alpha-4 (Homo sapiens) (UniProt P13612+P05556). Kind of experiment: alpha4beta1 integrin LIBS antibody binding reduction – U937 cells, HUTS-21 mAb, flow cytometry, validation set, VLA-4 allosteric modulator project, pilot screen (AID 2674;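 active means inhibition above 50%, about 3 SD of the validation set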;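 further: antibody binding induced by the VLA-4 ligand LDV present at three times its Kd; 0% = LDV ligand with antibody and no compound and 100% = antibody without LDV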). The note with it: HUTS-21 LIBS mAb binding, at 6.7 µM, stronger effect = higher value, binding induced by LDV ligand.

The nature of experiment [8]: calorie-restriction mimetic ROS inhibitors, yeast – validation compound set, pilot screen (AID 2706;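 active means superoxide response below 65% of plate, a cut near 3 SD across the whole screen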;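 further: yeast exposed to compound for one week at 30 degrees C before staining; 100% = mean of all compound wells on the same plate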). Conditions: S. cerevisiae aging, superoxide DHE fluorescence; at 10 µM, stronger effect = lower value.
The target in experiment [9] is Beta-adrenergic receptor kinase 1 (Homo sapiens) (UniProt P25098). The experiment in a line: GRK2 binders displacing RNA aptamer, biochemical, validation, human GRK2, bead flow cytometry (AID 488806;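 active means aptamer binding inhibition above 30%, about 3 SD of noise from non-fluorescent compounds; inactive means inhibition at or below 30%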). The note with it: bead-bound GRK2, FAM-aptamer displacement, at 10 µM, stronger effect = higher value.
Beta-adrenergic receptor kinase 1 (Homo sapiens), sequence (P25098 whole entry, looked up): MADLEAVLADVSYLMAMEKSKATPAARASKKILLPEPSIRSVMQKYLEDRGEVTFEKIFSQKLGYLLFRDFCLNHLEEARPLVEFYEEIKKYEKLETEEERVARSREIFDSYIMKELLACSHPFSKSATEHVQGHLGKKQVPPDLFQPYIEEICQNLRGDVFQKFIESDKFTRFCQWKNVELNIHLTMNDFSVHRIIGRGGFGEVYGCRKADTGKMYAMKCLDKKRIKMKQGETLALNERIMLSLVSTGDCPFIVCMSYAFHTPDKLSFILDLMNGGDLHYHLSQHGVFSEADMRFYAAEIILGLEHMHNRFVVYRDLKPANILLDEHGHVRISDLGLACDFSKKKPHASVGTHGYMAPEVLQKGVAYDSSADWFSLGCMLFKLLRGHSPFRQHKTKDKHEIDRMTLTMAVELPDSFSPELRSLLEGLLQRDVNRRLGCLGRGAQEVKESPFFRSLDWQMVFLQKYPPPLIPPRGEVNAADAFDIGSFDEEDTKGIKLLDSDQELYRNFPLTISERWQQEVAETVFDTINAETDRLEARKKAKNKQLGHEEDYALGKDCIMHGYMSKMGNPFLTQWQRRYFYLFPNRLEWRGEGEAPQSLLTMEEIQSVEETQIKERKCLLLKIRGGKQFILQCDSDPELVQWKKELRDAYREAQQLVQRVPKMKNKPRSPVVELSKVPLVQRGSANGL
Experiment [10] has as its target AP-2 complex subunit beta (Homo sapiens) (UniProt P63010). Kind of experiment: beta-arrestin/AP2 interaction blockers – biochemical, validation set, GST-AP2 beads, flow cytometry, pilot screen (AID 504541;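 active means inhibition above 54%, about 3 SD of non-fluorescent compounds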;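 further: AP2 carries R879A mutation and is captured from E. coli lysate; bead-bound FITC arrestin peptide fluorescence measuring arrestin peptide binding to AP2; 0% = DMSO wells and 100% = excess unlabeled arrestin peptide control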). Conditions: FITC arrestin peptide, at 10 µM, stronger effect = higher value, AP2 beta2 appendage fragment, R879A mutant.
Experiment [11] can be described thus: cytosolic pH regulators acting via V-ATPase – S. cerevisiae, pHLuorin, HTS validation (AID 504600; in the data active means response above about 15%;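 further: plate controls were DMSO for no effect and reference compound for full effect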). Conditions: V-ATPase proton transport, at 10 µM, stronger effect = higher value.
Experiment [12] concerns anti-desmoglein-3 scFv antibody binding to human DSG3. The experiment in a line: blockers of pathogenic pemphigus antibody–desmoglein-3 binding – biochemical, validation compound set, bead-based, flow cytometry, pilot screen (AID 588368;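 active means binding below the plate cutoff, the plate median minus 3 SD, with a reading above zero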;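 further: signal is the median channel fluorescence of bead-bound GFP antibody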). The note with it: Protein G beads, DSG3-Fc, scFv-GFP binding, at 10 µM, stronger effect = lower value.
The nature of experiment [13]: Nile Red efflux blockade in pump-expressing yeast – validation compound set, multiplex, phenotypic, pilot screen (AID 588506;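 active means efflux inhibition above 0.42, the validation set average plus 4 SD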;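 further: Nile Red retained in cells so higher fluorescence means more efflux inhibition; 0 = negative control wells and 1 = enniatin B 25 µM full block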). The note with it: S. cerevisiae pump-expressing triplex, Nile Red efflux flow cytometry; at 10 µM; stronger effect = higher value; the pumps come from Candida albicans.
Experiment [14] deals with ATP-binding cassette sub-family B member 6 (Homo sapiens) (UniProt Q9NP58). The experiment in a line: blockers of ABCB6-driven porphyrin uptake – K562-ABCB6 cells, flow cytometry, validation set, pilot screen (AID 588550;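 active means inhibition above the screen-wide mean plus 3 SD, about 51%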;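 further: 0% = DMSO wells and 100% = benzethonium chloride 70 µM positive control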). Conditions: K562-ABCB6 porphyrin accumulation, 1 h, at 10 µM, stronger effect = higher value.
ATP-binding cassette sub-family B member 6 (Homo sapiens), sequence (Q9NP58 whole entry, looked up): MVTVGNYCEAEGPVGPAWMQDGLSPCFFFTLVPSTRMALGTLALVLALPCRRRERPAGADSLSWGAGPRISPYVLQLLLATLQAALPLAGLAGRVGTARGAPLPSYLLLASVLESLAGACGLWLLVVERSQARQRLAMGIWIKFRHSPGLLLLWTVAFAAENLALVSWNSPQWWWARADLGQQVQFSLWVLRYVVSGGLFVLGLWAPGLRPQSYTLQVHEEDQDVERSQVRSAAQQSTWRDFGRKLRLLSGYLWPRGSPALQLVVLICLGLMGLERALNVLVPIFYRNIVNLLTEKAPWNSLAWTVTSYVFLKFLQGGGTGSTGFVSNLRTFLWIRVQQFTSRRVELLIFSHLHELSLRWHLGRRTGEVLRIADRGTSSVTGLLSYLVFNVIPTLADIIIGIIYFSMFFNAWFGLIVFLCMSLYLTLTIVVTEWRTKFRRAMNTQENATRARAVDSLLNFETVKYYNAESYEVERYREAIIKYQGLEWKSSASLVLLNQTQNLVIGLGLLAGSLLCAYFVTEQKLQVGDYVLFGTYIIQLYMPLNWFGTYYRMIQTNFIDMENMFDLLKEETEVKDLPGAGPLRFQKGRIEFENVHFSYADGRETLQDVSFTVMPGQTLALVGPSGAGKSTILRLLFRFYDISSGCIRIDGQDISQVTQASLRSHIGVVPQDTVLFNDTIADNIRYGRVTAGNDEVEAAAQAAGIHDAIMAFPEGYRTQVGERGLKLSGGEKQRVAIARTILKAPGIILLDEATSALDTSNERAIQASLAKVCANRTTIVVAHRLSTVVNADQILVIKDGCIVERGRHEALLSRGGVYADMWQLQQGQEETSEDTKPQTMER
A short description of experiment [15]: AML differentiation inducers, ER-HoxA9 marrow cells – cell-based, GFP/MAC1 double positive, flow cytometry, validation set, primary screen (AID 588685;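 active means differentiation response of at least 50%, scaled between solvent and reference control, from cells with both markers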;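 further: compound exposure lasts four days before antibody staining and flow analysis; 0% = DMSO wells and 100% = 5 µM fulvestrant positive control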). The note with it: stronger effect = higher value, normalized: vehicle 0, fulvestrant 100.
Experiment [16] concerns the target Beta-2 adrenergic receptor (Homo sapiens) (UniProt P07550). The experiment in a line: agonist-induced loss of surface beta2AR – cell-based, FAP fluorogen, flow cytometry, validation set, pilot screen (AID 504459;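 active means percent response above 42, roughly 3 SD of non-fluorescent test compounds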;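 further: agonist-driven loss of surface beta2AR via internalization measured by FAP dye flow cytometry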). The note with it: Am2.2-beta2AR cells, at 10 µM, stronger effect = higher value.

Records with an inconclusive call do not appear. Activity calls are given as the source filed them.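 How the source made its calls, unless noted: active means response below a set limit, under 55% cells CD8-positive and vesicle-bound, and CD8 cells' 90th-percentile brightness under 279; inactive means the rest.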

Integrin beta-1 (Homo sapiens) + Integrin alpha-4 (Homo sapiens), sequence (P05556 whole entry, looked up): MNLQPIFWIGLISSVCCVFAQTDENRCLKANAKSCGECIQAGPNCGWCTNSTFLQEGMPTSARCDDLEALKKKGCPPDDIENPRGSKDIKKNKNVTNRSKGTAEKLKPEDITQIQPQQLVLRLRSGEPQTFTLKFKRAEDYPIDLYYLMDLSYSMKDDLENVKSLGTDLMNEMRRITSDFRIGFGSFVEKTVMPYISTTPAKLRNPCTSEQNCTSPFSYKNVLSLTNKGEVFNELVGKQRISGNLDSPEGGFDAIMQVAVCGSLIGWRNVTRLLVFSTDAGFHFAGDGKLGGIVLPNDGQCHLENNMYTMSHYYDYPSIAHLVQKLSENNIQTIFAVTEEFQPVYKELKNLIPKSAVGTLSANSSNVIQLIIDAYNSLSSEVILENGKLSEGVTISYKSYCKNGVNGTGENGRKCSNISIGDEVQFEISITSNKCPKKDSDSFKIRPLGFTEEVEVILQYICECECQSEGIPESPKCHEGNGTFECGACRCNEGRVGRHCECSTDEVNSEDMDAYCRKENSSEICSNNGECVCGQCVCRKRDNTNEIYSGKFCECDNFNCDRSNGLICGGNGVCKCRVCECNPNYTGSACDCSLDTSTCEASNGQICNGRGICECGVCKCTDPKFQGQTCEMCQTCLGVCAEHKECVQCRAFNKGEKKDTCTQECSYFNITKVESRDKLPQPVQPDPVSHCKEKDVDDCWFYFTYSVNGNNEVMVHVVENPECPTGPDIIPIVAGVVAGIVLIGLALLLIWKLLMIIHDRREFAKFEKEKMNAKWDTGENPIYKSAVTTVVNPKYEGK
Integrin beta-1 (Homo sapiens) + Integrin alpha-4 (Homo sapiens), sequence (P13612 whole entry, looked up): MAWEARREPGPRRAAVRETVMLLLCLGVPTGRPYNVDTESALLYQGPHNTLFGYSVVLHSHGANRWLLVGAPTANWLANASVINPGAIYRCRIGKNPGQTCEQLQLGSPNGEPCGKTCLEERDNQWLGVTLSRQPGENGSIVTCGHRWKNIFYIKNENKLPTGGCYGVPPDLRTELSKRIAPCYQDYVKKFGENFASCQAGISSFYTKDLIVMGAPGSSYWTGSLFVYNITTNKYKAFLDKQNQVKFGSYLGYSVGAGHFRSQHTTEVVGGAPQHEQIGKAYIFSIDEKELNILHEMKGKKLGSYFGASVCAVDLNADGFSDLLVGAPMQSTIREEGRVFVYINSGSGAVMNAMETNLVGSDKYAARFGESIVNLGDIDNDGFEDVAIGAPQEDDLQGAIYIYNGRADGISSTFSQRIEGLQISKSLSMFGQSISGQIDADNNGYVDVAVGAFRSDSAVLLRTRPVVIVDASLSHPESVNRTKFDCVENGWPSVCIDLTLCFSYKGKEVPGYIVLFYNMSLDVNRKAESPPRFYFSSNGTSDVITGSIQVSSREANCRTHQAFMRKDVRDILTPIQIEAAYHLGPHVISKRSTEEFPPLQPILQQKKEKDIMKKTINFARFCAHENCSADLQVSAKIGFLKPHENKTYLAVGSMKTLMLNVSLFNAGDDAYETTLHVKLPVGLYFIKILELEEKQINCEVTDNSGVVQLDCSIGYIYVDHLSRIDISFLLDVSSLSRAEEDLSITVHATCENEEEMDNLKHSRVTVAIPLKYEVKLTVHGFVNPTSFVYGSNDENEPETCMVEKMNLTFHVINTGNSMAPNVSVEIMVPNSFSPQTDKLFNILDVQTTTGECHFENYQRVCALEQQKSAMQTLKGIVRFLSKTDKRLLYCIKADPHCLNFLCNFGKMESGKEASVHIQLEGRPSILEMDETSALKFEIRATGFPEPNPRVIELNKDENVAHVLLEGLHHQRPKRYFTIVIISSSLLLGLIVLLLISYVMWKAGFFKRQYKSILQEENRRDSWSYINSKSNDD
AP-2 complex subunit beta (Homo sapiens), sequence (P63010 whole entry, looked up, the tested form may be a part, one chain of several): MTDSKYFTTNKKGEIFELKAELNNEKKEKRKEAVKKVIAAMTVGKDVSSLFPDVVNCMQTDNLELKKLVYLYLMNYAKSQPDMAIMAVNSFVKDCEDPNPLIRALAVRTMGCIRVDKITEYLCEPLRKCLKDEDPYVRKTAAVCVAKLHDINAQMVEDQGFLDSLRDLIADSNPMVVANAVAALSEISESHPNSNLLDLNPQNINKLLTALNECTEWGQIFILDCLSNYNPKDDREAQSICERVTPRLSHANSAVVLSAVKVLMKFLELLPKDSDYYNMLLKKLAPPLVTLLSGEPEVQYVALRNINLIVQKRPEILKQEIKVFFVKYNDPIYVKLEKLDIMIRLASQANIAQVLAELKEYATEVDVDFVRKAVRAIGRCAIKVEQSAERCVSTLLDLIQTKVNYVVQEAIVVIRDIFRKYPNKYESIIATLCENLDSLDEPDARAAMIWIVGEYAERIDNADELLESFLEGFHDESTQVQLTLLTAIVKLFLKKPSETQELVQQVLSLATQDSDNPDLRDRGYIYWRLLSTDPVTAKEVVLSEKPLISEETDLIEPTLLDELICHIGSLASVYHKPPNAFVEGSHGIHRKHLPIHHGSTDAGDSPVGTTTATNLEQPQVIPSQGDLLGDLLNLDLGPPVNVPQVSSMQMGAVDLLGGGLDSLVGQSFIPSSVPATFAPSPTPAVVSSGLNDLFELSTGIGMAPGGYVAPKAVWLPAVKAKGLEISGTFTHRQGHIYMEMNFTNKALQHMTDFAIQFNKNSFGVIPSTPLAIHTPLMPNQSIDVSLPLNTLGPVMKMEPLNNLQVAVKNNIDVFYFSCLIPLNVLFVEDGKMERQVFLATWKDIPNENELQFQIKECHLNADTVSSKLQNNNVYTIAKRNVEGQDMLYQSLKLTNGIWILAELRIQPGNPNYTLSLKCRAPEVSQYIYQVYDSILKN
Beta-2 adrenergic receptor (Homo sapiens), sequence (P07550 whole entry, looked up): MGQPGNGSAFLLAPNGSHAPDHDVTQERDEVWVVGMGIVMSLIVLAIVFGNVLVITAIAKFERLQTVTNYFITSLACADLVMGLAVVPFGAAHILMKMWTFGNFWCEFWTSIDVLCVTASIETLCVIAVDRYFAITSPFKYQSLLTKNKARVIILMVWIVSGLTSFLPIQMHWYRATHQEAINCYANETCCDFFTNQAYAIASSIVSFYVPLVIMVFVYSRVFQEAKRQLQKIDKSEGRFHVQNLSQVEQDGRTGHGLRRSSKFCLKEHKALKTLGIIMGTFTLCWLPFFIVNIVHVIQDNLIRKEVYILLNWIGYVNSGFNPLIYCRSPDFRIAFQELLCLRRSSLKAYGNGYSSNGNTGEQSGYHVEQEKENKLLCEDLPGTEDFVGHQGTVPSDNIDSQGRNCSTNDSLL

As to `CN(CCCN1CCOCC1)Cc1cn(C)nc1-c1ccccc1F`, in experiment [1], the percent of DMSO control GFP is 95.5% (inactive). For the same molecule, the GFP response vs DMSO in [2] was 106% (inactive); in [4], 124% (inactive). Further, the percent response of DMSO control in experiment [3] was 104% (inactive). For the same molecule, in experiment [5], the GFP response, % of DMSO is 114% (inactive). For the same molecule, in experiment [6], the double positive events stood at 62.1%. The vesicle binding response in [6] is 246% (inactive). For the same molecule, the inhibition was -8.78% (inactive) in experiment [7], 70.2% (active) in experiment [10] and 2% (inactive) in [14]. Further, the superoxide response (% of plate) in experiment [8] is 104% (inactive). For the same molecule, the aptamer binding inhibition in experiment [9] is -1% (inactive). The response in experiment [11] was 2.44% (inactive). Also, in experiment [12], the binding (% of control) was 112% (inactive). Further, the efflux inhibition (fraction of control) in experiment [13] was 0.04 (inactive). In addition, in experiment [15], the differentiation response is -1.05% (inactive).

`CCC(C)NCCOCCOc1ccc(Cl)c2ccccc12` (stereo not given): the percent of DMSO control GFP in experiment [1] is 96.6% (inactive). The GFP response vs DMSO in [2] is 123% (inactive); in [4], 99% (inactive). Besides, in experiment [3], the percent response of DMSO control was 107% (inactive). For the same molecule, the GFP response, % of DMSO in experiment [5] was 96.1% (inactive). In addition, the double positive events in experiment [6] was 56.7%. The vesicle binding response in [6] was 204% (inactive). Also, the inhibition was 26.8% (inactive) in [7] and 6% (inactive) in experiment [14]. Moreover, the superoxide response (% of plate) in experiment [8] is 83.4% (inactive). In experiment [9], the aptamer binding inhibition was -5% (inactive). In addition, the values for the response in experiment [16] and in experiment [11] were 34.5% (inactive) and -0.59% (inactive), respectively. Besides, in experiment [12], the binding (% of control) was 108% (inactive). Moreover, in experiment [13], the efflux inhibition (fraction of control) is 0.09 (inactive). Further, in experiment [15], the differentiation response was 24.6% (inactive).

Take `COc1ccc2c(c1)[nH]c1c(=O)n(Cc3ccccn3)cnc12`: the percent of DMSO control GFP in experiment [1] is 97.7% (inactive). Moreover, the GFP response vs DMSO was 97.7% (inactive) in experiment [2] and 106% (inactive) in experiment [4]. In addition, the percent response of DMSO control in experiment [3] is 101% (inactive). Besides, in [5], the GFP response, % of DMSO was 96.1% (inactive). The same molecule had a double positive events in experiment [6] of 64%. For the same molecule, the vesicle binding response in [6] was 1600% (inactive). In addition, the inhibition in experiment [7] was -1.74% (inactive); in experiment [14], 3% (inactive). Besides, the superoxide response (% of plate) in experiment [8] was 109% (inactive). For the same molecule, the aptamer binding inhibition in experiment [9] was -4% (inactive). The response was 2.42% (inactive) in experiment [16] and -2.14% (inactive) in [11]. In [12], the binding (% of control) is 98% (inactive). Also, in [13], the efflux inhibition (fraction of control) is -0.5 (inactive). For the same molecule, the differentiation response in experiment [15] was 10.3% (inactive).

In the case of `COC(=O)c1cc(OC)c(OC)c(OC)c1[N+](=O)[O-]`, in experiment [1], the percent of DMSO control GFP was 103% (inactive). Also, the GFP response vs DMSO in experiment [2] is 97.9% (inactive); in experiment [4], 108% (inactive). The percent response of DMSO control in [3] is 107% (inactive). In experiment [5], the GFP response, % of DMSO is 105% (inactive). This molecule returned a double positive events in experiment [6] of 58.1%. Besides, in [6], the vesicle binding response is 186% (inactive). The inhibition is -0.24% (inactive) in experiment [7], -11.6% (inactive) in [10] and 3% (inactive) in experiment [14]. The superoxide response (% of plate) in experiment [8] was 107% (inactive). Also, the aptamer binding inhibition in [9] was 4% (inactive). For the same molecule, the response in [11] is 39.5% (active). Besides, in [12], the binding (% of control) was 99% (inactive). Besides, in experiment [13], the efflux inhibition (fraction of control) is 0.14 (inactive). For the same molecule, the differentiation response in [15] was -21.2% (inactive).

In the case of `N#Cc1c2c(c(-c3ccccc3)[nH]c1=O)CCCC2`, the percent of DMSO control GFP in [1] is 102% (inactive). Moreover, the GFP response vs DMSO in [2] was 98.9% (inactive); in [4], 85.3% (inactive). Moreover, in [3], the percent response of DMSO control is 103% (inactive). The GFP response, % of DMSO in experiment [5] is 100% (inactive). This molecule also displayed a double positive events in experiment [6] of 56.8%. In addition, the vesicle binding response in experiment [6] was 158% (inactive). The figures for the inhibition in experiment [7], in experiment [10] and in [14] were -7.7% (inactive), -4.92% (inactive) and 5% (inactive), respectively. The superoxide response (% of plate) in [8] is 94% (inactive). The aptamer binding inhibition in [9] was 3% (inactive). Further, the response in [11] was -1.34% (inactive). Also, the binding (% of control) in experiment [12] was 98.8% (inactive). In experiment [13], the efflux inhibition (fraction of control) was -0.05 (inactive). For the same molecule, the differentiation response in experiment [15] is -22.8% (inactive).
